# Assay results taken from publication PMC12136788.
# Numbering of substitutions follows the chain as printed. The full ranking holds about 24,000 sequences; the median of “enrichment r” is about 0.99, and the highest 2% start at about 3.7. Only a selection was taken, and the highest values are over-represented in it overall.
# T1: UNK ZnF1-3 (human, UniProt Q9C0B0 31-174)
# T1 sequence: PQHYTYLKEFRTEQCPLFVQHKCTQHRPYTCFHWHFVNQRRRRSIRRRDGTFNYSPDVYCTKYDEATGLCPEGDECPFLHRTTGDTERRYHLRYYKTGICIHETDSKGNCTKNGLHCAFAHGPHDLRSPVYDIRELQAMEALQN
# B1: chr9:91931296:91931297:+_ENSG00000123975_ENST00000314355|hu_hu|hu_hu_hu_mus_True|48_108 (ssRNA)
# RNA: GGGAGUUCUACAGUCCGACGAUCAGAUUGACGAUCCCCAGCUGCACUUCAUUUUUGUUGUUCUUUUGGAAGAGGUCGUCUAAAGAGAAGAAUAUGUGGUUCUGGCUCAUGAAUCAUGUAAUGAACCCAUCCUAGACUCUGUUGCAACAGAGGAUUGAGCAUCA
# B2: chr2:62103349:62103350:-_ENSG00000115484_ENST00000544079|hu_mus|motif|central (ssRNA)
# RNA: GGGAGUUCUACAGUCCGACGAUCAAUAUAGGCUCUCUCCUCUCGAAGCACUCGAUCCAUCUGGGCAUAGUCAGAUACGGCGGUUUGAUUAUCCAUAUCUGUUUUAGGAGCAGAUAAGCAAAACUGAAUAAGCCCAAUCUUAGCCAACAGAGGAUUGAGCAUCA
# B3: 203424622_203424742_3669_3pUTR_ENSG00000204217_ENST00000374580|human|control|control (ssRNA)
# RNA: GGGAGUUCUACAGUCCGACGAUCUUUUAUUUUUAAACAUCUUCUGCAUGUUUAAAUGAUGCAAAAAAUAAUUUCACUCCAUAGGCUUGAAAACAUUUCACAGACAGUUCAUUCCUAUAUCUUUAGACACCAUGGUUGUAGCAGCAACAGAGGAUUGAGCAUCA
# B4: chr7:93623566:93623567:-_ENSG00000105829_ENST00000222547|hu_hu|FALSE|FALSE (ssRNA)
# RNA: GGGAGUUCUACAGUCCGACGAUCGAACAAAUUCCAAAUUCACAAUUACAUGCAUCACCUCAGUUUAAUAAUCCAAUAAAUGAUAAAAAAGACAAAUAAAGAAAACAGCAUCAUAUAGCACAGCAGCUUUGUUUGGCUCCCUCUCAACAGAGGAUUGAGCAUCA
# B5: chr20:57486015:57486016:+_ENSG00000087460_ENST00000306090|hu_mus|FALSE|FALSE (ssRNA)
# RNA: GGGAGUUCUACAGUCCGACGAUCCCUUUUUUUUCUUUUUCUUCUGUAGGCCGCCUUAAGCUUACUAAAUUUGGAACAUCUAAGCAAGCUGAAGGGAAGAGGGGUUUUUCAGAAUCACUGGGGGAAAAAGGAAAGGUUGCGGUGCAACAGAGGAUUGAGCAUCA
# B6: chr19:41288892:41288893:-_ENSMUSG00000025016_ENSMUST00000025989|mus_mus|motif|central (ssRNA)
# RNA: GGGAGUUCUACAGUCCGACGAUCUGGAUGGAACUGAGAAAGCUGGUUAAUUUUAAGAUAAAUAAAUGAGGUUGAUCCAAACGGAGAUUAAGAUGACAGCAGAUAUAUUCCAUGCAGAAUUGAAUAGCUUUUAAUUUUGUUUUUCAACAGAGGAUUGAGCAUCA
# B7: chr2:170668292:170668293:+_ENSG00000138385_ENST00000260956|hu_mus|motif|central (ssRNA)
# RNA: GGGAGUUCUACAGUCCGACGAUCACCUAAUUCGCUUUUCUUUUUAAAAGCUUCUGAAGACAAAAAGCAGCUUAAAAUCGGACGGAGGAAUAAAAACACUGCUUACUAAAUAAACUACUUGUCUCUAGCACCAUUUUCUCUUUUCAACAGAGGAUUGAGCAUCA
# B8: chr1:35650007:35650008:-_ENSG00000116560_ENST00000357214|hu_hu|motif|central (ssRNA)
# RNA: GGGAGUUCUACAGUCCGACGAUCAUCCAUAAAAAGAUAGCUUUCUUACUAAAAUGCAAGAAUUUAAAAGAUUGGUAUCGGAACAAAAAAACAAAACAAACUGGAAUGAAAGCCUAAAUAUCACAUCUAAAAUCGGGGUUUUUUCAACAGAGGAUUGAGCAUCA
# B9: chr6:136599331:136599332:-_ENSG00000029363_ENST00000527536|hu_mus|motif|central (ssRNA)
# RNA: GGGAGUUCUACAGUCCGACGAUCGGGGGCAUCUGAGCAUGAUGAACUCUGACUGGGUGGUGUAGCAAUAGGUGAAGGACGGUGAGGUGACCUUGGACUAUUAUCAUAAGCUGAAAGGCCAGGCCAAAUAUCACCAGAAGUAGCCAACAGAGGAUUGAGCAUCA
# B10: chr15:40462788:40462789:+_ENSG00000156970_ENST00000287598|hu_mus|FALSE|FALSE (ssRNA)
# RNA: GGGAGUUCUACAGUCCGACGAUCAAAGCGGGGGUCAUUAUAAUAGCGCGUCUCUCCUUGGAGUGCUUCUAUCGCUCUCUCCACUAACGCUGACAUGUUACUCUCUUUCCCCCCUUGAGGGUAGUUCUGUUCUGUCCAAUUAAUCAACAGAGGAUUGAGCAUCA
# B11: chr2:128501614:128501615:-_ENSMUSG00000014355_ENSMUST00000014499|mus_mus|FALSE|FALSE (ssRNA)
# RNA: GGGAGUUCUACAGUCCGACGAUCAGCCACAGGGGAUUCGCCUUUGGAGAGGCUUCUGAGAUGUGCUGUCAGGGAGCUGCUAGUAGUUGCAUUCUGCAGGGUCCCUGCCUGCUCAGGGAACUUUAAAACAGCAUUCUCUUCCUCCAACAGAGGAUUGAGCAUCA
# B12: 52131286_52135943_886_CDS_ENSMUSG00000022637_ENSMUST00000114471|mouse|control|control (ssRNA)
# RNA: GGGAGUUCUACAGUCCGACGAUCCGUGAGAAAUGCCAUGUAUCCCGGGUGAGUCACAGCCAAGAAGUUCCAAUUCCGUAAAAUAGAGCCCCAGGGCUGAAAUAGCCUGGUAAAAAUAUCAAAUUCAAACACUGAGAUGUAAUCCAACAGAGGAUUGAGCAUCA
# B13: chr1:130485734:130485735:-_ENSMUSG00000045382_ENSMUST00000052172|mus_hu|FALSE|FALSE (ssRNA)
# RNA: GGGAGUUCUACAGUCCGACGAUCGAUGAAGGAGUCGAUGCUGAUCCCAAUGUAGUAAGGCAGCCAACAGGCGAAGAAAGCCAGGAUGAGGAUGACUGUGGUCUUGAGGGCCUUGCGCUUCUGGUGGCCCUUGGAGUGUGACAGCAACAGAGGAUUGAGCAUCA
# B14: chr20:61576232:61576233:+_ENSG00000101193_ENST00000266069|hu_hu|FALSE|FALSE (ssRNA)
# RNA: GGGAGUUCUACAGUCCGACGAUCGGAUCCACCACGCAAGCGCAGGCGCUACUUGGGCUCCUCAAUCACACCCUUGCUGAGGUCUGUCAUUUUGGGAUAUUUUACUUUCUUCUGGUCCAGCUCGUUCUGAGCCCAAAGUAGUAGCAACAGAGGAUUGAGCAUCA
# B15: chr17:60770872:60770873:+_ENSG00000011028_ENST00000303375|hu_hu|hu_hu_hu_mus_True|28_88 (ssRNA)
# RNA: GGGAGUUCUACAGUCCGACGAUCUCUUUAAAAAAAAAAAAAAAAAGUUUAAAAACAAUAGCACAUUUCGAGAAUCAAGAACUACAAUAGAGGGUCCGCUUUGAGUUGUCCAUGUUCUCGUCCUGCACUGGGACACGGGGACUGCAACAGAGGAUUGAGCAUCA
# B16: chr17:60770872:60770873:+_ENSG00000011028_ENST00000303375|hu_hu|hu_hu_hu_mus_True|1_78 (ssRNA)
# RNA: GGGAGUUCUACAGUCCGACGAUCUCUUUAAAAAAAAAAAAAAAAAGACAAACAAUAAUAAUGGCACUCGAGAAUCAAGAACUACAAUAGAGGGUCCGCUUUGAGUUUUUGUUCACAUCGUCCUGCACUGGGACACGACCAGGACAACAGAGGAUUGAGCAUCA
# B17: chr17:60770872:60770873:+_ENSG00000011028_ENST00000303375|hu_hu|hu_hu_hu_mus_True|8_78 (ssRNA)
# RNA: GGGAGUUCUACAGUCCGACGAUCUCUUUAAAAAAAAAAAAAAAAAGACAAACAAUAAUAAUGGCACUCGAGAAUCAAGAACUACAAUAGAGGGUCCGCUUUGAGUUUUUGUUCACAUCGUCCUGCAACGCUGUCGCGGGACUGCAACAGAGGAUUGAGCAUCA
# B18: chr17:60770872:60770873:+_ENSG00000011028_ENST00000303375|hu_hu|hu_hu_hu_mus_True|58_78 (ssRNA)
# RNA: B16 RNA with A77U, G78C, A86G, A137G, C138G, C139G, G141C, G142U, A143G
# B19: chr17:60770872:60770873:+_ENSG00000011028_ENST00000303375|hu_hu|hu_hu_hu_mus_True|78_78 (ssRNA)
# RNA: B16 RNA with A137G, C138G, C139G, G141C, G142U, A143G
# B20: chr17:60770872:60770873:+_ENSG00000011028_ENST00000303375|hu_hu|hu_hu_hu_mus_True|28_78 (ssRNA)
# RNA: GGGAGUUCUACAGUCCGACGAUCUCUUUAAAAAAAAAAAAAAAAAGACAAACAAUAAUAAUGGCACUCGAGAAUCAAGAACUACAAUAGAGGGUCCGCUUUGAGUUGUCCAUGUUCUCGUCCUGCACUGGGACACGGGGACUGCAACAGAGGAUUGAGCAUCA
# B21: chr17:60770872:60770873:+_ENSG00000011028_ENST00000303375|hu_hu|hu_hu_hu_mus_True|78_88 (ssRNA)
# RNA: GGGAGUUCUACAGUCCGACGAUCUCUUUAAAAAAAAAAAAAAAAAGUUUAAAAACAAUAAUGGCACUCGAGAAUCAAGAACUACAAUAGAGGGUCCGCUUUGAGUUUUUGUUCACAUCGUCCUGCACUGGGACACGGGGACUGCAACAGAGGAUUGAGCAUCA
# B22: chr11:10830335:10830336:-_ENSG00000110321_ENST00000339995|hu_hu|FALSE|FALSE (ssRNA)
# RNA: GGGAGUUCUACAGUCCGACGAUCGCAGCUGCCUCCUCAGGAUCCGGUCGUCGGGGAUAGGGAAGGGAGGGGAAAGGGGAACGGAAAACAAAAAAAAGGGGGAGGGAAGGGGGAGGAAGGAGUCGGGGACGGCCUCAAACUCAGCAACAGAGGAUUGAGCAUCA
# Biological target: T1, UNK ZnF1-3
# Test: nsRBNS (natural sequence RNA bind-n-seq); RBNS binding buffer (assumed for nsRBNS): 25 mM Tris pH 7.5, 150 mM KCl, 3 mM MgCl2, 0.01% Triton X-100, 500 ug/ml BSA, 20 U/ml SUPERase-In, 4 C; UNK is unkempt and MSI1 is Musashi-1; names of the RNAs are library labels; protein concentration not given here; high values mean tight binding
row,Binder,binding signal [enrichment R]
1,B1,0.894
2,B2,1.05
3,B3,0.637
4,B4,2.97
5,B5,1.66
6,B6,5.2
7,B7,1.16
8,B8,4.37
9,B9,1.72
10,B10,0.581
11,B11,1.19
12,B12,1.06
13,B13,1.35
14,B14,0.749
15,B15,3.43
16,B16,3.55
17,B17,2.96
18,B18,3.98
19,B19,4.14
20,B20,3.8
21,B21,5.04
22,B22,2.73
